Source: PubChem BioAssay AID624417 (National Center for Advancing Translational Sciences (NCATS), 2012)
About 6,400 (1.6%) of roughly 410,000 compounds were called active. Inconclusive results (about 20%) are left out. The sample as a whole holds a higher share of actives than the screen did. A number with no mark means an inactive call. The call rests on the fitted dose curve; in most records, active means well fitted inhibition curve with a large enough effect; inconclusive means small, poorly fitted or top-dose-only effect; inactive means no such curve, though single readings can be large or run the other way.

Target: Glucagon-like peptide 1 receptor (Homo sapiens) (UniProt P43220)
Test: qHTS of GLP-1 Receptor Inverse Agonists (Inhibition Mode); further: nearly all actives have a fitted effect of over 55% in size
Conditions: HEK293 GLP-1R CRE-luciferase, luminescence, 24 h, GLP-1R form is constitutively active; series mostly up to 38.3 µM; activity change, negative = inhibition: at the top concentration
Summary of the method: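 Seeding at 200 cells/uL, 12 h culture, 24 hr compound treatment, then luciferase reagent and a luminescence read; cells are HEK293 stably expressing a constitutively active GLP-1R plus cAMP-responsive luciferase.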
On the % scale 0 is the no-effect control and ±100 the full control effect; potency means the concentration at half of the fitted maximal effect.

Glucagon-like peptide 1 receptor (Homo sapiens), sequence (P43220 whole entry, looked up): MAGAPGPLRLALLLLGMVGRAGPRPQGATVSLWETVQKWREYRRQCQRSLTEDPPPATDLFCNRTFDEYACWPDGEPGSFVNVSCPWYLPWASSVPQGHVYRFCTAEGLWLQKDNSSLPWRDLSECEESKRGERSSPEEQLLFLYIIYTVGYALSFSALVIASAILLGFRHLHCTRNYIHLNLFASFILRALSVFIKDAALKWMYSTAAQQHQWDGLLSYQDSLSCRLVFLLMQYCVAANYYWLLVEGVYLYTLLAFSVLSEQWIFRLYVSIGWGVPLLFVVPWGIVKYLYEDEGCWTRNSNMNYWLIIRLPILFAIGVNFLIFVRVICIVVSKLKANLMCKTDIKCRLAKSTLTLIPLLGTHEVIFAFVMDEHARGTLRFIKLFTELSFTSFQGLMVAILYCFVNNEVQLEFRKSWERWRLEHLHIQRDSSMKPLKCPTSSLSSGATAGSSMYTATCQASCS

Row | Structure (SMILES) | Potency | activity change, negative = inhibition
1 | O=C(CCN1C(=O)/C(=C/c2cccs2)SC1=S)NNC(=O)c1cccc(O)c1 |  | -10.3% [at 7.66 µM]
2 | O=c1[nH]cnc2c1c(-c1ccccc1)cn2-c1ccc(F)cc1 |  | -46.3%
3 | Cc1cc(OCC(=O)Nc2nccs2)c2c(C)c(C)c(=O)oc2c1 |  | -12.1%
4 | CC(C)OC(=O)CC(=O)CC(O)c1cccc([N+](=O)[O-])c1 (configuration not stated) |  | 1.7%
5 | COc1ccc(S(=O)(=O)N2CCC(C(=O)NCCC(=O)NCCc3cccc(F)c3)CC2)cc1 |  | 3.25%
6 | CCc1cc(C(=O)c2ccc(OC)cc2)c(NC(=O)CN2CCN(C)CC2)s1 | 4.47 µM (active) | 
7 | COc1ccc(CN2CCC(C)(Oc3cccc(F)c3)C2)c2ccccc12 (configuration not stated) | 11.2 µM (active) | 
8 | CC(=O)Nc1ccc(SCC(=O)NC(=O)c2ccc(Cl)cc2)cc1 |  | -4.29%
9 | Clc1ncn(CCOc2ccccc2)c1Cl |  | 15.4% [at 0.307 µM]
10 | Cc1cccc(NS(=O)(=O)c2ccc(C)c(C(=O)NCC(c3ccccc3)N(C)C)c2)c1 (configuration not stated) | 3.98 µM (active) | 
11 | Cc1ccc(NC(=O)Cn2cnc3nc4c(cc3c2=O)CCCC4)cc1Cl |  | 2.73%
12 | N=C(N)SCc1cccc2ccccc12 | 10 µM (active) | 
13 | C=C(Br)Cn1c(CCCC)nc2ccccc21 | 2.82 µM (active) | 
14 | COc1ccc(CC(=O)N/N=C/c2cc([N+](=O)[O-])cc(Br)c2O)cc1 |  | -4.66%
15 | Clc1nc(NC2CCCC2)nc(N2CCOCC2)n1 |  | 30.6%
16 | O=C(Nc1sc2c(c1C(=O)O)CCC2)c1ccccc1F |  | -23.1%
17 | CN(C(=O)COC(=O)CNC(=O)C12CC3CC(CC(C3)C1)C2)c1ccccc1 |  | 21.8%
18 | CC=CCn1c(SCCCc2ccccc2)nc2c1c(=O)[nH]c(=O)n2C |  | 9.86%
19 | O=C(CN1CCN(Cc2ccccc2)CC1)Nc1ccc(F)c(F)c1 |  | -20.9%
20 | OCCc1ccc(NCCc2ccco2)cc1 |  | 19.7%
21 | COc1ccc(CN2C(=O)C(CC(=O)NCCN3CCOCC3)CC(C(=O)N(C(C)C)C(C)C)=C2C)cc1 (configuration not stated) |  | 14.3%
22 | COc1cc2c(cc1OC)C(Nc1ccc(S(N)(=O)=O)cc1)=NC(C)(C)C2 |  | 120%
23 | COc1ccc([C@H]2N[C@]3(CCCN(Cc4ccco4)C3=O)[C@H]3C(=O)N(C)C(=O)[C@@H]23)cc1 |  | 12%
24 | COc1ccc(Sc2ccc(NC(=O)c3cccc(Cl)c3)cc2C#N)cc1 |  | -0.552%
25 | O=C(NCc1ccccc1)C1=C[C@@H](c2ccccc2)C[C@@H](OCCCCO)O1 |  | 10.3%
26 | CCOc1ccccc1-c1cc(C(=O)N2CCOCC2)c2ccccc2n1 |  | -1.25%

Row | Structure (SMILES) | Potency | activity change, negative = inhibition
27 | COc1cccc(CNc2nc3cc(-c4csc5ccccc45)sc3c(=O)n2C)c1 |  | 1.12%
28 | COc1cc(NC(=O)C2=C(C)OCCS2)c(Cl)cc1C(=O)NCCCN1CCCC(C)C1 (configuration not stated) |  | 16.6%
29 | O=C(O)/C=C/C(=O)NNc1ccc([N+](=O)[O-])cc1 | 8.91 µM (active) | 
30 | Cc1cccc(Nc2ccccc2C(=O)NCc2ccco2)c1C | 12.6 µM (active) | 
31 | Cc1cc(=O)c2ccc(NC(=O)c3ccccc3)cc2[nH]1 |  | 21.1%
32 | CC(Nc1nc(N2CCN(CCO)CC2)nc2ccccc12)c1ccccc1 (configuration not stated) | 4.47 µM (active) | 
33 | CCOC(=O)N1CCN(C(=O)COc2ccc(Cl)cc2C)CC1 |  | -2.5%
34 | O=C(Nc1nnc([C@H]2C[C@H](O)[C@@H](CO)O2)s1)c1cccc(Cl)c1 |  | -12.3%
35 | COc1cccc(N2CCN(C(=O)CCCCCn3c(=O)[nH]c4ccccc4c3=O)CC2)c1 |  | -14.8%
36 | O=C(OCCN1CCOCC1)C1(c2ccccc2)CCCCC1 |  | -20%
37 | CSc1ccc(/C=C/C(=O)NC23CC4CC(CC(C4)C2)C3)cc1 | 11.2 µM (active) | 
38 | Cc1cccc(C)c1OCC(O)CN1CCCCC1 (configuration not stated) |  | -1.02%
39 | CC1(C(=O)Nc2cccnc2)Cc2c(-c3ccccc3)ccnc2O1 (configuration not stated) |  | 1.75%
40 | CCc1cc(-c2nnn(CCC3COCCO3)c2CC)ccc1-c1cn(Cc2ccc3ccccc3c2)nn1 (configuration not stated) |  | -0.29%
41 | Cc1ccc(-c2cn3cc([N+](=O)[O-])ccc3n2)cc1 | 4.47 µM (active) | 
42 | CN(Cc1c(F)cccc1Cl)C(=O)COC(=O)Cn1cnc2ccccc2c1=O |  | 8.86%
43 | O=C(Nc1nnc(-c2ccccc2F)s1)c1ccccc1F |  | 42.3%
44 | Cc1sc2ncnc(N3CCC(C(=O)Nc4nc5ccc(Cl)cc5s4)CC3)c2c1C |  | 12.3%
45 | CCN(CC)P(=O)(Nc1ccc(SC(F)F)cc1)c1ccc(N(C)C)cc1NC(=O)c1ccco1 (configuration not stated) | 2.51 µM (active) | 
46 | CCc1nc2ccc(C(=O)N3CCN(S(=O)(=O)CC)CC3)cn2c1N(C=O)CCC(C)C |  | 22%
47 | CCc1cccc(NC(=S)N(CCN(C)C)C2CCN(C(C)C)CC2)c1 | 5.01 µM (active) | 
48 | CCNC(=O)C1(C)CCN(Cc2ccc(C(=O)OCC)o2)C1 (configuration not stated) |  | 3.7%
49 | O=C(NC(=S)Nc1ccccc1N1CCCCC1)c1ccc(F)cc1 | 12.6 µM (active) | 
50 | O=C1c2ccccc2S(=O)(=O)N1Cc1c(F)cccc1Cl |  | -0.161%
51 | Cc1ccc(-c2noc(CSc3nnc(-c4ccc(Cl)cc4)n3C)n2)cc1 |  | 12.7%
52 | CCOc1nc(NCCN2CCOCC2)nc(Nc2ccc(C)cc2)n1 |  | 9%

Row | Structure (SMILES) | Potency | activity change, negative = inhibition
53 | COc1cc2c(cc1OC)C(C(C)C)=NC(C)(C)C2 |  | 41.3%
54 | O=C(O)c1ccccc1-c1cccc2nncn12 |  | 12%
55 | Cc1ccc(C(=O)NC(=S)NCCN2CCOCC2)cc1 |  | 16%
56 | O=C(Nc1nnc(-c2ccc(F)cc2)s1)c1c(F)cccc1Cl |  | -21.4%
57 | Cc1ccc(C(=O)N2CCCC2)c(F)c1F |  | 0%
58 | CCOc1ccc(CN2CCCN(C)CC2)cc1 |  | -20.5%
59 | O=C1NC[C@H](Cc2ccc(O)cc2)N(C[C@H]2CCCN2C[C@H](Cc2ccccc2)N2C[C@H](Cc3ccccc3)N(CCc3ccccc3)C(=O)C2=O)C1=O |  | 9.65%
60 | CCCCNC(=S)N/N=C1\CCCCc2ccccc21 | 11.2 µM (active) | 
61 | C[C@@H]1CN([C@H](C)CO)C(=O)CCCn2cc(nn2)CO[C@H]1CN(C)S(C)(=O)=O |  | 2.04%
62 | COc1ccc([C@H]2N[C@]3(CCCN(CC4CCCCC4)C3=O)[C@H]3C(=O)N(C)C(=O)[C@@H]23)cc1 |  | -0.512%
63 | CCCC/C=C/c1cccc2nncn12 |  | 5.17%
64 | COCCNC(=S)N/N=C/c1c(C)[nH]c2ccccc12 |  | -22.1%
65 | Cc1ccccc1CN1C(=O)c2ccccc2Sc2ccc(C(=O)NCCCN3CCOCC3)cc21 |  | -26.5%
66 | COc1cc(C(O)c2nc(-c3cccc(C(=O)O)c3)cs2)ccc1F (configuration not stated) |  | 30.9%
67 | Nc1ncnc2c1ncn2[C@@H]1O[C@H](CNC(=O)[C@H](N)Cc2cccnc2)[C@@H](O)[C@H]1O |  | 21.7%
68 | N#C/C(=C(/O)Cc1cccc2ccccc12)c1nc2ccccc2s1 |  | -21.5%
69 | OC(COc1ccc2c(c1)CCC2)CN1CCN(c2cccc(Cl)c2)CC1 (configuration not stated) | 10 µM (active) | 
70 | Cc1cc(-c2ccccc2)n2nc(C)c(-c3ccccc3)c2n1 |  | -1.84%
71 | C=CCN1CCN(c2ccncc2S(=O)(=O)N2CCN(C)CC2)CC1 |  | 2.75%
72 | O=[N+]([O-])c1ccc(C(S(=O)(=O)Cc2ccccc2)S(=O)(=O)Cc2ccccc2)cc1 |  | -17.5%
73 | O=C(NC(Nc1nc2ccc([N+](=O)[O-])cc2s1)(C(F)(F)F)C(F)(F)F)c1ccccc1 |  | -3.99%
74 | COc1ccc(/C=C/C(=O)Nc2ccc(C34CC5CC(CC(O)(C5)C3)C4)cc2)cc1OC |  | -5.2%
75 | COc1ccccc1-c1sc2ccccc2c1-c1ccc(C(C)=O)cc1 | 10 µM (active) | 
76 | COc1ccc(NC(=O)c2sc(=O)n(Cc3ccc(S(=O)(=O)N(C)C)cc3)c2C)cc1 |  | 15.2%
77 | Cc1cccc(C)c1NC(=O)COC(=O)c1c(C)nn(-c2ccccc2)c1C |  | -11%
78 | Cc1ccc(C(=O)NCCNS(=O)(=O)c2ccccc2)cc1 |  | 0.318%

Row | Structure (SMILES) | Potency | activity change, negative = inhibition
79 | CC(C)C1CCN(C(=O)C2CCC(=O)N(C3CCCCCC3)C2)CC1 (configuration not stated) |  | 4.55%
80 | CO[C@@H]1CN(C)C(=O)c2cc(NC(=O)Nc3cc(F)ccc3F)ccc2OC[C@H](C)N(C(=O)c2ccccn2)C[C@@H]1C |  | 12.7%
81 | Cc1ccccc1-c1ccc2c(c1)O[C@@H](CN(C)Cc1ccc(C(=O)O)cc1)[C@@H](C)CN([C@H](C)CO)S2(=O)=O |  | -5.91%
82 | O=C(c1ccco1)N1CCN(Cc2cccc(C(F)(F)F)c2)CC1 |  | -16.9%
83 | COCCNc1ncnc2c1c(-c1ccccc1)cn2-c1ccc(C)c(Cl)c1 |  | 2.32%
84 | Cc1ccc(CCNC(=O)CN2C(=O)CSc3ccc(S(=O)(=O)N4CCOCC4)cc32)cc1 |  | -35.8%
85 | C[C@H]1CN([C@@H](C)CO)C(=O)CCCn2cc(nn2)CO[C@@H]1CN(C)S(=O)(=O)c1ccc(-c2ccccc2)cc1 |  | 34%
86 | CC(OC(=O)c1ccc(NC(=O)CC#N)cc1)C(=O)Nc1ccc(S(=O)(=O)N2CCCC2)cc1 (configuration not stated) |  | 15.1%
87 | O=C(O)c1cccc(N=NN2CCCCCC2)c1 | 3.55 µM (active) | 
88 | CCCN1CCc2nc(N3CCN(C)CC3)ncc2C1 |  | -13.3%
89 | Cc1ccc2nc(CNC(=O)c3ccccc3)[nH]c2c1 |  | -8.76%
90 | CCCn1c(C)cc(C(=O)COC(=O)c2c(C)nn(-c3ccccc3)c2C)c1C | 10 µM (active) | 
91 | NC(=S)N/N=C/c1coc2cc(Cl)ccc2c1=O |  | 8.08%
92 | COc1ccc(C(=O)NCC2CCCO2)cc1S(=O)(=O)NCc1ccc(Cl)cc1 (configuration not stated) |  | -4.08%
93 | COc1cccc(C(NC(C)=O)c2nc(-c3ccccc3OC)cs2)c1 (configuration not stated) |  | -12.1%
94 | COc1ccc(-c2c(C#N)cnc(C)c2C)c(O)c1OC |  | -2.78%
95 | CCOC(=O)/C(=N\Nc1cc(Cl)ccc1Cl)N1CCN(C)CC1 | 10 µM (active) | 
96 | CCN1CCCC1CNC(=O)c1cc2c(=O)n(C)c3ccccc3c2n1C (configuration not stated) |  | 2.81%
97 | O=C1c2ccccc2C(=O)C1c1ccccc1F |  | 12.5%
98 | COc1ccc(S(=O)(=O)N(C)C)cc1NC(=O)COC(=O)c1n[nH]c2ccccc12 |  | 26.5%
99 | CCCNC(=O)C1(C)CCN1C(=O)Cc1ccc(-c2ccccc2)cc1 (configuration not stated) |  | -12.2%
100 | OCc1ccc(OCCCOc2cccc3cccnc23)cc1 |  | 25.8%
101 | COc1ccc(C(=O)O/N=C(\N)Cc2ccc(Cl)cc2Cl)cc1OC | 8.91 µM (active) | 
102 | Oc1ccccc1N1CCN(C(=S)NCc2ccccc2)CC1 | 11.2 µM (active) | 
